# Data published in the supplement of paper PMC7393113.
# Values joined by “and” are separate entries in the source; they are usually repeats but may differ in a detail not shown here. Identical values can stand only once. ± gives the standard deviation of the averaged measurements.
# System: iBMDM (immortalised mouse bone-marrow-derived macrophages), LPS-stimulated
# Assay: mitochondrial superoxide (MitoSOX fluorescence) fold increase over unstimulated control; higher = more LPS-induced mitochondrial ROS (less inhibition)
# Conditions: inhibitor concentration: 500 nM, LPS: 100 ng/ml
# Outline: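 Mitochondrial superoxide values are mean fold induction compared with untreated macrophages. Triplicate wells of immortalised mouse bone-marrow-derived macrophages in phenol-red-free 1% FCS/DMEM received kinase inhibitors (500 nM) for 30 min, then 1 μM MitoSox for 10 min, then LPS (100 ng/ml). Fluorescence (510/580 nm) was taken every 60 min for 4 h.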
Structure (SMILES),mitochondrial superoxide (time after LPS: 1 h),mitochondrial superoxide (time after LPS: 2 h),mitochondrial superoxide (time after LPS: 4 h)
Cc1cc2c(F)c(Oc3ncnn4cc(OC[C@@H](C)OC(=O)[C@H](C)N)c(C)c34)ccc2[nH]1,1.37 ± 0.023,1.46 ± 0.058,1.53 ± 0.016
CN1CCN(c2cccc(Nc3nc4c(-c5ccc(S(C)(=O)=O)cc5)cccn4n3)c2)CC1,1.28 ± 0.037,1.45 ± 0.058,1.65 ± 0.051
Cn1cc(-c2ccc3ncc(Cc4ccc5ncccc5c4)n3n2)cn1,1.24 ± 0.1,1.34 ± 0.053,1.61 ± 0.14
C[C@@H]1CCN(C(=O)CC#N)C[C@@H]1N(C)c1ncnc2[nH]ccc12,1.12 and 1.28,1.21 and 1.4,1.3 and 1.58
COC(=O)c1ccc2c(C(=Nc3ccc(N(C)C(=O)CN4CCN(C)CC4)cc3)c3ccccc3)c(O)[nH]c2c1 [Nintedanib (BIBF 1120)],1.43 ± 0.015,1.5 ± 0.056,1.72 ± 0.037
O=C(c1ccc(/C=C/c2n[nH]c3ccccc23)cc1)N1CCNCC1,1.09 ± 0.063,1.19 ± 0.067,1.33 ± 0.035
Cn1cnc(-c2cc3nccc(Oc4ccc(NC(=S)NC(=O)Cc5ccccc5)cc4F)c3s2)c1,1.06 ± 0.021,1.14 ± 0.057,1.26 ± 0.059
CC(C)(C)c1nc(-c2cccc(NS(=O)(=O)c3c(F)cccc3F)c2F)c(-c2ccnc(N)n2)s1,1.25 ± 0.046,1.43 ± 0.054,1.73 ± 0.12
COc1ccc2cc(-c3nc(-c4ccc([S+](C)[O-])cc4)[nH]c3-c3ccncc3)ccc2c1 (configuration not stated) [Tie2 kinase inhibitor],0.981 ± 0.069,1.09 ± 0.058,1.19 ± 0.036
